Bioassay records deposited in PubChem BioAssay by National Center for Advancing Translational Sciences (NCATS).
HT1080 IDH1KD tx = toxicity to HT-1080 IDH1 knockdown cells (counter line); Potency, µM (titrated, usually from 46.1 µM), for the others: at the top dose activity, negative = toxicity, hits mostly cytotoxic; AID 686971; 360,000 tested, 2% active; HT-1080 IDH1 knockdown viability, ATP luminescence, 48 h;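 note: potency is the fitted concentration of half-maximal effect; 0% = DMSO wells and -100% = cell-free medium wells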
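In this qHTS, HT-1080 cells depleted of IDH1 are exposed for 48 h at 37 °C to compound titrations. Toxicity is scored from CellTiter-Glo luminescence, with DMSO as full viability and medium alone as none.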
TDP1 cell noCPT = qHTS for Inhibitors of human tyrosyl-DNA phosphodiesterase 1 (TDP1): qHTS in cells in absence of CPT; DT40 Tdp1-/- hTDP1 cells, no CPT, ATP luminescence, 48 h; Potency, µM (doses to about 46.2 µM), inactives show at the top dose activity change, negative = growth inhibition, most hits filed as inhibitors; 420,000 tested, 15% active; note: potency is the fitted concentration of half-maximal effect; nearly all actives have a fitted effect of over 55% in size
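DT40 Tdp1-/-;hTDP1 cells, no CPT (DMSO vehicle only), 400 cells/well; compounds pin-transferred; ≥48 hr, 37 °C; CellTiter-Glo 30 min RT dark, luminescence read.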
TDP1 cell CPT = DT40-hTDP1 cell growth loss with CPT | AID 686979 | chicken DT40 Tdp1-/-;hTDP1 cells + 20 nM CPT, ATP luminescence, 48 h | Potency, µM (highest dose often 46.2 µM), for inactives: at the highest dose activity change, negative = growth inhibition, usual class: inhibitors | 420,000 tested, 12% active; note: potency is the fitted concentration of half-maximal effect; nearly all actives have a fitted effect of over 55% in size
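Chicken DT40 Tdp1-/- cells stably complemented with human TDP1 were seeded at 400 cells/well in medium containing 20 nM camptothecin, exposed to pin-transferred compounds, and grown at 37 °C for at least 48 hr. Viability was read as ATP luminescence.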
HT1080NT lethal = kills 2HG-producing HT-1080-NT fibrosarcoma cells. HT-1080-NT fibrosarcoma viability, CellTiter-Glo ATP luminescence, 48 h. Potency, µM (series often up to 46.1 µM), without a hit: at the highest dose activity, negative = less viability, usual class: cytotoxic. 360,000 tested, 1.6% active;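 note: NT is the 2HG producing partner of a matched IDH1 knockdown line; potency is the fitted concentration of half-maximal effect; 0% = DMSO-treated cells and -100% = media-only wells without cells; nearly all actives have a fitted effect of over 55% in size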
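A 48-hour cytotoxicity screen used HT-1080-NT cells plated 2 hours before compound delivery. ATP-based CellTiter-Glo luminescence measured viability, normalized to DMSO and no-cell controls.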
IL-1B inflam inh = blocks inflammasome-driven IL-1 beta release; THP-1 LPS/ATP IL-1B secretion, AlphaLISA, 16 h; active compounds read low; activity change, % at 57.5 µM; 360,000 tested, 4.7% active; in the data active = activity change below about -50%; inconclusive = mostly about -30% to -49%
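Secreted IL-1B measured by AlphaLISA bead assay after 16 h compound exposure of THP-1 cells; compounds (final up to 57.5 uM) added 1 h before LPS (250 ng/mL) and ATP (1.25 mM) stimulation; lower signal means less secretion.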
Starred values were filed as active, the others as inactive; [ ] = dose if it differs, or a comment. Compounds with a hit are over-represented: about 19% of the library has one in this group of screens. Unless noted, calls come from the whole dose curve; as a rule, active = well fitted curve in the direction sought with a large enough effect; inconclusive = small, poorly fitted or top-dose-only effect, or another doubt; inactive = no such curve, though single readings can be large; an effect the other way counts as inactive or inconclusive. Unless noted, % is set by controls: 0 for no effect and ±100 for the full control effect.

For Cc1ccc2nc(SCC(=O)NCc3ccccc3)nc(=O)n2c1 the results were HT1080 IDH1KD tx 17.3%, TDP1 cell noCPT inconclusive, TDP1 cell CPT -19.2%, HT1080NT lethal 6.1% and IL-1B inflam inh -16.1.
`Cc1ccc2c(CC(=O)N3CCOc4ccc(CN5CCOCC5)cc4C3)cc(=O)oc2c1` gave TDP1 cell noCPT -18.2% and TDP1 cell CPT -2.5%[9.04 µM].
Screening COc1ccc(C2CC(c3ccc(Cl)cc3)=NN2c2ccc(S(N)(=O)=O)cc2)cc1 (stereo not drawn) returned HT1080 IDH1KD tx inconclusive, TDP1 cell noCPT inconclusive, TDP1 cell CPT inconclusive, HT1080NT lethal inconclusive and IL-1B inflam inh -17.8.
`O=C(NNC(=O)C1CC1c1ccccc1)c1ccccc1F` (stereo not drawn) gave HT1080 IDH1KD tx 7.0%, TDP1 cell noCPT 16.6%, TDP1 cell CPT 1.1%, HT1080NT lethal -6.5% and IL-1B inflam inh 6.6.
Screening CC1CCCC(C)N1C(=O)COC(=O)c1ccc(F)c(S(=O)(=O)N2CCOCC2)c1 (stereo not drawn) returned HT1080 IDH1KD tx 0.0%, TDP1 cell noCPT -8.6%, TDP1 cell CPT 2.2%, HT1080NT lethal 0.5% and IL-1B inflam inh inactive.
CCOC(=O)[C@]12CCCC=C1N(Cc1ccc3c(c1)OCO3)C(=O)[C@H](CC(=O)NCC13CC4CC(CC(C4)C1)C3)C2 was read as HT1080 IDH1KD tx inconclusive, TDP1 cell noCPT 23.1µM*, TDP1 cell CPT inconclusive, HT1080NT lethal -28.8% and IL-1B inflam inh -8.6.
For Cc1ccc(S(=O)(=O)NCC(=O)OCN2C(=O)c3ccccc3C2=O)cc1 the results were HT1080 IDH1KD tx 12.8%, TDP1 cell noCPT 20.6µM*, TDP1 cell CPT inconclusive, HT1080NT lethal 13.4% and IL-1B inflam inh 17.0.
`CCC(=O)N1CCN(c2cc(N3CCCC3)c(F)cc2[N+](=O)[O-])CC1` gave HT1080 IDH1KD tx inconclusive, TDP1 cell noCPT 8.3%, TDP1 cell CPT -16.7%, HT1080NT lethal -2.2% and IL-1B inflam inh inconclusive.
`CC(C)CC1=C/C(=C/c2ccc(-c3ccccc3)o2)C(=O)O1` gave HT1080 IDH1KD tx -6.2%, TDP1 cell noCPT 16.4µM*, TDP1 cell CPT inconclusive, HT1080NT lethal -14.3% and IL-1B inflam inh 0.0.
O=C(NC1CCCCC1)c1cccc(OCc2ccccc2)c1 was read as HT1080 IDH1KD tx -16.7%, TDP1 cell noCPT inconclusive, TDP1 cell CPT inconclusive, HT1080NT lethal 2.4% and IL-1B inflam inh -73.6*.
CCOC(=O)C1(Cc2cccc(OC)c2)CCN(Cc2cc(OC)ccc2OC)CC1 was read as HT1080 IDH1KD tx inconclusive, TDP1 cell noCPT 16.4µM*, TDP1 cell CPT inconclusive, HT1080NT lethal -3.2% and IL-1B inflam inh -67.0*.
O=C(Nc1cccc(Cl)c1N1CCOCC1)c1ccco1 was read as HT1080 IDH1KD tx -22.0%, TDP1 cell noCPT inconclusive, TDP1 cell CPT inconclusive, HT1080NT lethal -2.3% and IL-1B inflam inh inconclusive.
O=C(NC1CCCCCC1)C(=S)N1CCOCC1 was read as HT1080 IDH1KD tx 2.9%, TDP1 cell noCPT 16.4µM*, TDP1 cell CPT inconclusive, HT1080NT lethal 2.6% and IL-1B inflam inh -7.2.
For COc1cc(OC)nc(Oc2ccccc2C(=O)Oc2cccc(C)c2)n1 the results were HT1080 IDH1KD tx -13.2%, TDP1 cell noCPT inconclusive, TDP1 cell CPT inconclusive, HT1080NT lethal -9.6% and IL-1B inflam inh -1.9.
Screening CCCc1nc2oc3cc(OC)ccc3c(=O)c2c(=O)n1CCc1ccccc1 returned HT1080 IDH1KD tx 17.7%, TDP1 cell noCPT 23.1µM*, TDP1 cell CPT 20.6µM*, HT1080NT lethal 1.0% and IL-1B inflam inh -11.3.
Screening Cc1ccc(-c2onc3ccc(C4OCCO4)cc23)cc1 returned HT1080 IDH1KD tx -5.0%, TDP1 cell noCPT -21.4%, TDP1 cell CPT 1.3%, HT1080NT lethal -1.6% and IL-1B inflam inh -17.9.
Screening O=C(CNC(=O)c1ccc(Br)cc1)NCc1cccnc1 returned HT1080 IDH1KD tx 4.9%, TDP1 cell noCPT -10.5%, TDP1 cell CPT 16.9%, HT1080NT lethal 16.0% and IL-1B inflam inh 19.5.
CN1c2ccccc2C(C)(C)C12C=Nc1c(ccc3ccccc13)O2 (stereo not drawn) was read as HT1080 IDH1KD tx -11.3%, TDP1 cell noCPT -6.2%, TDP1 cell CPT 0.8%, HT1080NT lethal 5.0% and IL-1B inflam inh -57.9*.
For C=CC[C@@H](CC(=O)N(CCO)Cc1ccccc1)C(=O)N[C@H](COC(=O)[C@@H](CC=C)Cc1ccc(F)cc1)c1ccccc1 the results were HT1080 IDH1KD tx -22.2%, TDP1 cell noCPT 13µM*, TDP1 cell CPT 14.6µM*, HT1080NT lethal -26.2% and IL-1B inflam inh inconclusive.
COc1cc(/C(C#N)=C/c2ccccc2)c([N+](=O)[O-])cc1OC was read as HT1080 IDH1KD tx -4.0%, TDP1 cell noCPT inconclusive, TDP1 cell CPT -25.4%, HT1080NT lethal -15.6% and IL-1B inflam inh -83.3*.
`CC1(C)CN2C(=O)c3ccccc3C2(C)S1` (stereo not drawn) gave HT1080 IDH1KD tx 11.8%, TDP1 cell noCPT -3.3%, TDP1 cell CPT 19.1%, HT1080NT lethal 18.2% and IL-1B inflam inh 25.3.
`N#C/C(=C\c1cccnc1)c1ccccc1[N+](=O)[O-]` gave HT1080 IDH1KD tx -25.3%, TDP1 cell noCPT inconclusive, TDP1 cell CPT -3.5%, HT1080NT lethal -24.0% and IL-1B inflam inh -91.8*.
Screening Cc1csc(NC(CO)c2nc3ccccc3n2CCOCCO)n1 (stereo not drawn) returned HT1080 IDH1KD tx -4.8%, TDP1 cell noCPT 4.8%, TDP1 cell CPT -9.6%, HT1080NT lethal 0.6% and IL-1B inflam inh -10.2.
For CCCCCC(=O)NNC(=S)NC(C)=O the results were HT1080 IDH1KD tx inconclusive, TDP1 cell noCPT 18.4µM*, TDP1 cell CPT inconclusive, HT1080NT lethal 21.7% and IL-1B inflam inh 15.6.
`CCc1cccc2c(-c3ccccc3)nc(SCC(=O)Nc3ccc(OC)cc3)nc12` gave TDP1 cell noCPT 5.1% and TDP1 cell CPT -10.6%.
For N#C/C(=C(/O)COC(=O)c1ccccc1O)c1nc2ccccc2s1 the results were HT1080 IDH1KD tx 12.3%, TDP1 cell noCPT 16.4µM*, TDP1 cell CPT -26.4%, HT1080NT lethal -11.9% and IL-1B inflam inh 14.4.
Screening COc1cccc(-c2nnc(NC(=O)c3ccco3)s2)c1 returned HT1080 IDH1KD tx 13.4%, TDP1 cell noCPT inconclusive, TDP1 cell CPT -7.0%, HT1080NT lethal 16.5% and IL-1B inflam inh -6.8.
Screening Cn1ccc2c(N(Cc3ccccc3)Cc3ccccc3)cc3c(c21)C1CCC3C1 (stereo not drawn) returned HT1080 IDH1KD tx -9.2%, TDP1 cell noCPT 18.4µM*, TDP1 cell CPT 18.4µM*, HT1080NT lethal 3.4% and IL-1B inflam inh 12.3.
Screening COc1cccc(N2CCN(C(C)C(=O)NC34CC5CC(CC(C5)C3)C4)CC2)c1 (stereo not drawn) returned HT1080 IDH1KD tx -4.2%, TDP1 cell noCPT 16.4µM*, TDP1 cell CPT inconclusive, HT1080NT lethal -5.5% and IL-1B inflam inh -15.2.
